Source: PubChem BioAssay (National Center for Advancing Translational Sciences (NCATS))
Rows were chosen to be rich in hits. Some 21% of all compounds tested hit in one or more screens of this group.
Shiga inhibitor – blocks Shiga toxin action in Vero cells. Vero cells, Shiga toxin protein synthesis inhibition reporter. inhibition, % at 38.7 µM. 290,000 compounds, 9.2% hits. AID 2315; in the data active = inhibition mostly above about 28%, no sharp cut-off; inactive = mostly below about 43%; also: 0% is about no effect
CHX counter – counter-screen hit for Shiga toxin inhibitors, cycloheximide. AID 2314. max response, %. 300,000 compounds, 12% hits. cell reporter, cycloheximide protein synthesis inhibition counterscreen; in the data active = max response mostly above about 13%, no sharp cut-off; inactive = mostly below about 14%; also: read at 38.3 µM for the half of the compounds with a filed dose; 0% is about no effect
Pf growth 48h – P. falciparum growth inhibition at 48 hours (one generation). P. falciparum luciferase growth in erythrocytes, 48 h. Potency, µM (doses to about 28.7 µM), for the others: at the top dose activity change, negative = inhibition, usual class: inhibitors. 310,000 compounds, 5.9% hits; also: potency is read from the fitted curve at half-maximal effect; % is scaled to controls: 0 for no effect and ±100 for the full control effect
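Parasite viability was followed by luminescence of a genomically integrated firefly luciferase. Cultures held 0.1% parasitemia at 2% hematocrit (final), incubated under 5% CO2 at 37 C.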
Pf growth 96h – P. falciparum growth inhibition at 96 hours; P. falciparum luciferase reporter growth, 96 h; Potency, µM (top dose mostly 28.7 µM), for inactives: at the highest dose activity change, negative = inhibition, most hits filed as inhibitors; 320,000 compounds, 6.9% hits; AID 504834; also: potency is read from the fitted curve at half-maximal effect; % is scaled to controls: 0 for no effect and ±100 for the full control effect
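96 h incubation, 37 C, 5% CO2, of luciferase-reporter P. falciparum-infected RBCs (2% hematocrit, 0.05% parasitemia final) with test compounds; endpoint luminescence.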
HCV inh – inhibitors of hepatitis C virus infection; 340,000 compounds, 3.4% hits; Huh7.5.1 HCVcc-Cre infection, luciferase reporter, 44 h; AID 651820; Potency, µM (series often up to 41.8 µM), without a hit: at the highest dose activity change, negative = inhibition, usual class: inhibitors; also: potency is read from the fitted curve at half-maximal effect; % is scaled to controls: 0 for no effect and ±100 for the full control effect
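Reporter virus HCVcc-Cre (~0.5 moi) infects cells exposed to compound; seeding density 1,000 cells/well with 4 h settling beforehand. Luminescence, 15 sec read, taken 44 h post-infection following a 15 min RT substrate incubation.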
HCMV antiviral – inhibitors of human cytomegalovirus; activity change, negative = inhibition, % at 57.5 µM; HFF cells, HCMV-luciferase reporter, 72 h; active compounds read low; AID 1259415; 410,000 compounds, 4.5% hits; in the data active = activity change below about -60%; inconclusive = no clear call, values can overlap the other calls; inactive = above about -39%; also: % is scaled to controls: 0 for no effect and ±100 for the full control effect
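Human foreskin fibroblasts infected with luciferase-reporter HCMV at MOI 1 PFU/cell, compounds at two doses. Luciferase measured 72 h post infection; normalized to buffer-only basal and Salinomycin (10uM) controls.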
* hit, by the source's call; i = inactive; u = inconclusive; x = no result given; ! = not active in a repeat; [ ] = another dose, or the depositor's remark. Unless noted, calls follow the shape of the dose curve; as a rule, active = well fitted inhibition curve with a large enough effect; inconclusive = small, poorly fitted or top-dose-only effect, or another doubt; inactive = no such curve, though single readings can be large or run the other way.

SMILES	Shiga inhibitor	CHX counter	Pf growth 48h	Pf growth 96h	HCV inh	HCMV antiviral
Cc1cc(C(=O)CSc2nnnn2-c2ccccc2)c(C)n1-c1ccc2c(c1)OCO2	50*	29*	10µM*	8.3µM*	u	-3
CCCNC(=O)Cn1c(=O)c2cccn2c2cccnc21	x	x	x	x	x	-81*
CCOC(=O)c1c(/N=C/c2ccc(C)cc2O)sc2c1CCN(C)C2	-2	2	u	u	u	7
C=CCNC(=O)c1n[nH]c2c1CC(C(C)(C)CC)CC2 (centres undefined)	x	x	u	u	u	-36
CC(=O)c1ccc2ccccc2c1OC(=O)c1ccncc1	x	x	x	x	x	-22
Cc1ccc(-n2ncc3c(NC4CCCCC4)ncnc32)cc1C	x	x	x	x	x	41
CN(c1ccccc1)S(=O)(=O)c1ccc(C(=O)Nc2ccncc2)cc1	x	x	u	-33%	-19%	u
O=C(CN1CCN(S(=O)(=O)c2ccc(Br)cc2)CC1)N/N=C/c1ccc(Cl)c([N+](=O)[O-])c1	-10	5	-13%	-3%	11µM*	-25
Cc1cc(C)c(S(=O)(=O)/N=C2/C=C(SCC(=O)O)C(=O)c3ccccc32)cc1C	8	4	12µM*	10%	u	x
Cc1ccccc1N(C(=O)c1ccccn1)C(C(=O)NCc1ccccc1)c1cccnc1 (centres undefined)	-9	-2	-8%	-14%	9%	-10
O=C(Nc1ccc2ccccc2c1)c1ccc(Cl)cc1Cl	32*	26*	-18%	i	u	-38
CC(C)NC(=S)N/N=C/c1ccc2c(c1)OCCO2	53*	49*	16%	21%	25%	-67*
CCN(c1ccccc1)S(=O)(=O)c1ccc(NC(=O)c2cc(=O)c3c(C)cc(C)cc3o2)cc1	x	x	x	x	x	7
CCOc1ccccc1NC(=O)COC(=O)C(Cc1ccccc1)NC(=O)c1ccco1 (centres undefined)	x	x	36%	33%	16%	0
O=C(CNC(=S)NC(=O)c1ccc(F)cc1)c1ccccc1	10	6	40%	20%	-7%	27
CCCn1c(SCC(=O)Nc2ccc(F)c(Cl)c2)nc(O)cc1=O	x	x	x	x	19%	-20
CN(C)c1ccc(/C=C/C(=O)c2cccc(Br)c2)cc1	127*	64*	81%	u	-12%	18
CCC1(c2ccccc2)NC(=O)N(CC(=O)Nc2ccc(N3CCOCC3)cc2)C1=O (centres undefined)	x	x	x	x	1%	-1
O=C(NC1=NCCS1)c1ccccc1OCc1ccccc1Cl	11	-2	-3%	u	13µM*	-12
COc1cccc(NC(=O)COC(=O)Cn2c(C)csc2=O)c1	x	x	-3%	2%	18%	-2
CCN(CC)S(=O)(=O)c1ccc2c(c1)N(CC(=O)Nc1ccc(OC)cc1)C(=O)CS2	x	x	x	x	x	11
CCOC(=O)c1[nH]c2ccccc2c1NC(C)=O	-7	-4	-2%	22%	8%	29
CSc1cccc(NC(=O)C2CCN(S(=O)(=O)c3ccc4c(c3)CCCN4C(=O)C3CCC3)CC2)c1	x	x	x	x	x	-33
CCOc1nc(-c2ccccc2Cl)nc2ccccc12	-6	-1	8%	28%	-15%	3
COc1ccc(C(O)c2nc(-c3cccs3)cs2)cc1 (centres undefined)	x	x	x	x	x	-22
SMILES	Shiga inhibitor	CHX counter	Pf growth 48h	Pf growth 96h	HCV inh	HCMV antiviral
COc1ccc(CC2(C)OC(c3ccc([N+](=O)[O-])cc3)=NN2C(C)=O)cc1 (centres undefined)	-9	1	9.3µM*	9.3µM*	u	39
CN(C)c1cccc(Nc2cc3c(cn2)cc(-c2cnn(C)c2)n3C)c1	x	x	x	x	x	-32
CCOC(=O)C1(Cc2cccc(F)c2)CCN(Cc2cn(CC)nc2C)CC1	-3	-1	0%	u	u	0
Cn1c(-c2ccccc2)c(/C=N/NC(=O)c2ccc(O)cc2)c2ccccc21	87*	34*	69%	u	10µM*	35
COC(=O)c1c(C)nn(-c2ccc(F)c(Cl)c2)c1-c1cc(C)on1	-5	2	10%	13%	8.9µM*	-28
CCCCOc1ccc(CNC(=S)N/N=C/c2ccc(OC)c(OC)c2)cc1	24	18	x	4.7µM*	-5%	8
Cc1cc(C)cc(NC(=O)N2CCC(C(=O)c3ccc(F)cc3)CC2)c1	-2	6	u	32%	u	-39
Cc1cc(C)n(CC(=O)n2nc(C)cc2C)n1	-5	-1	8%	10µM*	8%	7
O=C(NC1CCCCC1)c1cc2ccccc2cc1O	34*	24*	5.2µM*	1.9µM*	-28%	0
O=C(Nc1ccon1)c1ccc(OC2CCCC2)cc1	92*	64*	-14%	5.2µM*	-17%	86
CC1CCC(NC(=O)c2ccc(CS(=O)(=O)c3c(Cl)cccc3Cl)o2)CC1 (centres undefined)	x	x	x	x	x	-14
O=C(O)c1ccccc1C(=O)c1ccc(N2CCOCC2)c([N+](=O)[O-])c1	-5	-1	5%	u	-11%	4
COCCCNCCOCCSc1ccc(Cl)cc1	-15	-3	u	4%	u	u
Cc1ccc(-c2nnc(SCC(=O)N3CCOCC3)nc2-c2ccc(C)cc2)cc1	-27	-4	u	u	-12%	-17
C/C(=N/OCC(=O)Nc1ccccc1)c1cccs1	60*	27*	87%	50%	-1%	-21
Cc1cccc(Cc2c(C)nc3nc(SCc4cccc(F)c4)nn3c2C)c1	x	x	x	x	x	15
C=CCOn1c(C)c(C(C)=O)c2c3no[n+]([O-])c3ccc21	-5	-3	-21%	u	u	u
O=C(NCCn1ccc2ccccc21)c1ccc(S(=O)(=O)N2CCCCC2)cc1	-8	3	12µM*	u	u	-67*
O=C(NCc1ccco1)c1cc(-c2ccccc2)nn1CC1CC(c2cccnc2)=NO1 (centres undefined)	x	x	x	x	-25%	2
C[C@H](CN1c2ccccc2Sc2cccnc21)N(C)C	x	x	u	6µM*	x	x
CC1=NN(c2ccccc2)C(=O)/C1=C/c1c(O)n(-c2ccc(F)c(Cl)c2)[nH]c1=O	19	17*	-1%	u	36%	x
COc1cccc(NC(=S)NCCc2ccccn2)c1	39*	27*	26%	-21%	-4%	17
O=S1(=O)CC(N2CCCC2)CN1Cc1cn(Cc2cccc(Cl)c2)nn1 (centres undefined)	x	x	x	x	x	-1
